# Reference: publication PMC7862700, “An all-to-all approach to the identification of sequence-specific readers for epigenetic DNA modifications on cytosine”
# Key:
# Assay in all cases: DAPPL (digital affinity profiling via proximity ligation, sequencing); 10 mM Tris-HCl pH 7.5, 50 mM NaCl, 1 mM DTT, 4% glycerol, room temperature, 30 min; GST-TFs on glutathione beads, 16-mer random dsDNA library, 0.1% formaldehyde crosslink after washing; high values mean tight binding
# FLI1 = biological target: T1, FLI1 (Homo sapiens, UniProt Q01543 1-452); conditions: protein: recombinant; tags: N-terminal GST; dsDNA, one strand shown
# T1 sequence: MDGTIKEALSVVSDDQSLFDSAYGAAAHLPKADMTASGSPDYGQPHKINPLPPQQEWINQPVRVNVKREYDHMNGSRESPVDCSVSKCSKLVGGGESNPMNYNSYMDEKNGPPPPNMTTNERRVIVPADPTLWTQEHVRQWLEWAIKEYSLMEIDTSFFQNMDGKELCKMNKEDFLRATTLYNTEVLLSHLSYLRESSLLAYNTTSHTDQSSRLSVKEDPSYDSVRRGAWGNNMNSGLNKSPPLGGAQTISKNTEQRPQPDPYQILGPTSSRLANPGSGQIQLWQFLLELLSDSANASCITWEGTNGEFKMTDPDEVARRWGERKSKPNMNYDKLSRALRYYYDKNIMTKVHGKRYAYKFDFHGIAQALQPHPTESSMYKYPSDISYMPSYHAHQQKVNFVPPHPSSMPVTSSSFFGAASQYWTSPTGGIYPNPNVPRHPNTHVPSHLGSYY
# Method in brief: (§1)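 Binding signal is each hexamer's read frequency for a factor divided by its frequency in the tag-only sample. The factors were GST-fused human transcription factors from yeast, captured on glutathione beads, DNA-barcoded and pooled with that sample. Pools were incubated with 200 nmole of a random double-stranded 16-mer DNA library in Tris/NaCl/DTT/glycerol buffer at room temperature for 30 min, then washed, crosslinked with 0.1% formaldehyde, proximity-ligated with BsaI/T4 ligase (1 h, 37 °C), PCR-amplified and sequenced on an Illumina NextSeq500.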
# ELK1 = biological target: T2, ELK1 (Homo sapiens, UniProt P19419 1-428); conditions: protein: recombinant; tags: N-terminal GST; dsDNA, one strand shown
# T2 sequence: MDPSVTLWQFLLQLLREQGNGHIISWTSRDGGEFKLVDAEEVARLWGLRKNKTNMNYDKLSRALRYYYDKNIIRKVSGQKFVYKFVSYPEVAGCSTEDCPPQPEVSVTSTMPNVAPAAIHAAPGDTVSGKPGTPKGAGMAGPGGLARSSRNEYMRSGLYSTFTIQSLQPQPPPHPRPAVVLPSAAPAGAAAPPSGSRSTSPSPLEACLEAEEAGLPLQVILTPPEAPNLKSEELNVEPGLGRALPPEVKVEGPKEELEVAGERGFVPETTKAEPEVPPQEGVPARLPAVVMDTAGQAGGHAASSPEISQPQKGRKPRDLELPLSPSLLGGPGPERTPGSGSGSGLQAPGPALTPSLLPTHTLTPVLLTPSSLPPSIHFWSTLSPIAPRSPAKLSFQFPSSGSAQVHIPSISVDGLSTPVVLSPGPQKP
# Method in brief: as §1
# GABPA = biological target: T3, GABPA (Homo sapiens, UniProt Q06546 1-454); conditions: protein: recombinant; tags: N-terminal GST; dsDNA, one strand shown
# T3 sequence: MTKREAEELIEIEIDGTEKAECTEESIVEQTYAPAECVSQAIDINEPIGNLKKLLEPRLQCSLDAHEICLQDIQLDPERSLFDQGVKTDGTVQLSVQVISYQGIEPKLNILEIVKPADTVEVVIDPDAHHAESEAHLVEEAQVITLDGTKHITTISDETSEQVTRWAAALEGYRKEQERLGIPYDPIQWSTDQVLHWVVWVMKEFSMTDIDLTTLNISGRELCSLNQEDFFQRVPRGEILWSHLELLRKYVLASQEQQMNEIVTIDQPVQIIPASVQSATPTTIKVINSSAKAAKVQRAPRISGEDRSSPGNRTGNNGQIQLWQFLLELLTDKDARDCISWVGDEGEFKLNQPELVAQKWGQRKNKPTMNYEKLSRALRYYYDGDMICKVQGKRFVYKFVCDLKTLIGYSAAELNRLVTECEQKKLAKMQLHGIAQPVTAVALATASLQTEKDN
# Method in brief: as §1
# ERG = biological target: T4, ERG (Homo sapiens, UniProt P11308 1-479); conditions: protein: recombinant; tags: N-terminal GST; dsDNA, one strand shown
# T4 sequence: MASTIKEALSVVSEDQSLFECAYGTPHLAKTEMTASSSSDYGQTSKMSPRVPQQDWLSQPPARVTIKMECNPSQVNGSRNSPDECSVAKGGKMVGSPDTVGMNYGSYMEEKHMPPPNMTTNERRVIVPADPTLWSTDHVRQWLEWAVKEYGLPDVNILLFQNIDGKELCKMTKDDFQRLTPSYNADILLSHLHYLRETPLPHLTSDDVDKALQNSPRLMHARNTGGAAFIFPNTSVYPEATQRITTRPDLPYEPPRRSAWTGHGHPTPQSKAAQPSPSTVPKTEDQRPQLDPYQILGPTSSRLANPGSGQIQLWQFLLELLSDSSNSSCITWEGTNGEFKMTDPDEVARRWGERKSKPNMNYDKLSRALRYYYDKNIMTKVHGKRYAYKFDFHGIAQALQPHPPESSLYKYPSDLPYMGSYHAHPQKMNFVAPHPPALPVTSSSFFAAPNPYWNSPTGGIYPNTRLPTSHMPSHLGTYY
# Method in brief: as §1
# ELF1 = ELF1 (Homo sapiens, UniProt P32519 1-619); conditions: protein: recombinant; tags: N-terminal GST; dsDNA, one strand shown
# Method in brief: as §1
# EHF = biological target: T5, EHF (Homo sapiens, UniProt Q9NZC4 1-300); conditions: protein: recombinant; tags: N-terminal GST; dsDNA, one strand shown
# T5 sequence: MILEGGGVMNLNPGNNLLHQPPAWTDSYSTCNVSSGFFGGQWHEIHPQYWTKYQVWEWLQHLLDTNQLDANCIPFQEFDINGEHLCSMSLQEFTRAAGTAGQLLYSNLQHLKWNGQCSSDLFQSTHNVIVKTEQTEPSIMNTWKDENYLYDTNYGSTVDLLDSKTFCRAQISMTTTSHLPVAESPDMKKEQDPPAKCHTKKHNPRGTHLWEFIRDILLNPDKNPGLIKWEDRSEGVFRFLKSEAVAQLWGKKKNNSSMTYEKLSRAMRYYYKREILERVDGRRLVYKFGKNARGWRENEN
# Method in brief: as §1
# SPI1 = SPI1 (Homo sapiens, UniProt P17947 1-270); conditions: protein: recombinant; tags: N-terminal GST; dsDNA, one strand shown
# Method in brief: as §1
# SPIB = SPIB (Homo sapiens, UniProt Q01892 1-262); conditions: protein: recombinant; tags: N-terminal GST; dsDNA, one strand shown
# Method in brief: as §1
# ELK3 = biological target: T6, ELK3 (Homo sapiens, UniProt P41970 1-407); conditions: protein: recombinant; tags: N-terminal GST; dsDNA, one strand shown
# T6 sequence: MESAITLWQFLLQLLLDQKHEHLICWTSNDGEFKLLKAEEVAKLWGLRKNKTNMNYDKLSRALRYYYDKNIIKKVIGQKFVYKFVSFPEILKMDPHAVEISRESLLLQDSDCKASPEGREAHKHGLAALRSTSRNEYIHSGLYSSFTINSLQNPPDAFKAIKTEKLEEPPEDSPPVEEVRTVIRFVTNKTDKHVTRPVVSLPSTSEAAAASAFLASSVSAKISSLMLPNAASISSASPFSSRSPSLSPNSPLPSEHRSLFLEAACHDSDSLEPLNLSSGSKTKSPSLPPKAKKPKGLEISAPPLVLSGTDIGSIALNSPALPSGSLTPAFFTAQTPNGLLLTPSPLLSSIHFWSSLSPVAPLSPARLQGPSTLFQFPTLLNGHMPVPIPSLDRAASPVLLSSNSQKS
# Method in brief: as §1
# FEV = biological target: T7, FEV (Homo sapiens, UniProt Q99581 1-238); conditions: protein: recombinant; tags: N-terminal GST; dsDNA, one strand shown
# T7 sequence: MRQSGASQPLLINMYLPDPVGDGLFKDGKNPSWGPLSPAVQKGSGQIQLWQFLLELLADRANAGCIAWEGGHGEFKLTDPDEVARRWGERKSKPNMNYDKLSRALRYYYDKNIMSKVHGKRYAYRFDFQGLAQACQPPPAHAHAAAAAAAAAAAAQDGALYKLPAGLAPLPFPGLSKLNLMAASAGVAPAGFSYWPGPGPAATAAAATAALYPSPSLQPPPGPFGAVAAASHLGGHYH
# Method in brief: as §1
# ETV5 = ETV5 (Homo sapiens, UniProt P41161 1-510); conditions: protein: recombinant; tags: N-terminal GST; dsDNA, one strand shown
# Method in brief: as §1
# HSF1 = HSF1 (Homo sapiens, UniProt Q00613 1-529); conditions: protein: recombinant; tags: N-terminal GST; chain copies: 3; dsDNA, one strand shown
# Method in brief: as §1
# SPIC = biological target: T8, SPIC (Homo sapiens, UniProt Q8N5J4 1-248); conditions: protein: recombinant; tags: N-terminal GST; dsDNA, one strand shown
# T8 sequence: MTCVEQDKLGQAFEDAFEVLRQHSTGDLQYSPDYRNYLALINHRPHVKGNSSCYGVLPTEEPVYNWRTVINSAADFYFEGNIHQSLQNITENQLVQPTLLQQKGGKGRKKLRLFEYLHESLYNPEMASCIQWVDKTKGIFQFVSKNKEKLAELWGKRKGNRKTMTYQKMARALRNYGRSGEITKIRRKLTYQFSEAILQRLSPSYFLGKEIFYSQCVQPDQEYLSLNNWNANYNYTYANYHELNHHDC
# Method in brief: as §1
# ELF4 = ELF4 (Homo sapiens, UniProt Q99607 1-663); conditions: protein: recombinant; tags: N-terminal GST; dsDNA, one strand shown
# Method in brief: as §1
# ELK4 = biological target: T9, ELK4 (Homo sapiens, UniProt P28324-2 1-405); conditions: protein: recombinant; tags: N-terminal GST; dsDNA, one strand shown
# T9 sequence: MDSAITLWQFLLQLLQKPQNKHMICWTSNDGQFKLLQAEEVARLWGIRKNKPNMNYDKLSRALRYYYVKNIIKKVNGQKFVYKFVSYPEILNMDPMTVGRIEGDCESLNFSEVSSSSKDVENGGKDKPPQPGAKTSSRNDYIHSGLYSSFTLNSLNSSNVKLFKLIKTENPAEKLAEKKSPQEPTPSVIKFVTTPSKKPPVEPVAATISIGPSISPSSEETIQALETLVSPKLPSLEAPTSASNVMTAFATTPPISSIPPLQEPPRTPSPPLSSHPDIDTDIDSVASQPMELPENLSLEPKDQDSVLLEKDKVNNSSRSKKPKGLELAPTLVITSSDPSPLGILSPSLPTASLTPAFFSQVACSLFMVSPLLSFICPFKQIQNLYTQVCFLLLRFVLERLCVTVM
# Method in brief: as §1
# ETV2 = biological target: T10, ETV2 (Homo sapiens, UniProt O00321 1-342); conditions: protein: recombinant; tags: N-terminal GST; dsDNA, one strand shown
# T10 sequence: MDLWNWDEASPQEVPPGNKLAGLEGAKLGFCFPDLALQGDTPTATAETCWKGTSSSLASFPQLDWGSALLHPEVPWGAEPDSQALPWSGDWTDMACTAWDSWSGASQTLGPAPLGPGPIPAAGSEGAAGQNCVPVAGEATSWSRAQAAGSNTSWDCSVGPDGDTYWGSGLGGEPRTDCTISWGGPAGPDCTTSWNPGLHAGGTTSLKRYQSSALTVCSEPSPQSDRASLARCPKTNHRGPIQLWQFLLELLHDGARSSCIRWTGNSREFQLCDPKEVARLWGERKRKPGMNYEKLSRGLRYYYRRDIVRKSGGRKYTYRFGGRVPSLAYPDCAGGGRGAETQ
# Method in brief: as §1
# ELF3 = biological target: T11, ELF3 (Homo sapiens, UniProt P78545 1-371); conditions: protein: recombinant; tags: N-terminal GST; dsDNA, one strand shown
# T11 sequence: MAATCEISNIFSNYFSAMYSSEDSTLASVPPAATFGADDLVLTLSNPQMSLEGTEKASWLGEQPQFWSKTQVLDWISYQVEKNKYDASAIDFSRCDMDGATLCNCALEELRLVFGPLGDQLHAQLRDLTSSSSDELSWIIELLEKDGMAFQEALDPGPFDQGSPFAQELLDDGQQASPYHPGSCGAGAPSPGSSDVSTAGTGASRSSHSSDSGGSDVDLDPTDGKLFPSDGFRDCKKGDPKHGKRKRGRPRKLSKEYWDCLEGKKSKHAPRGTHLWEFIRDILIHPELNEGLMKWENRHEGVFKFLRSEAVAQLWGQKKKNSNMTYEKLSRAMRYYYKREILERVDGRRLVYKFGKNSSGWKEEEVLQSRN
# Method in brief: as §1
# CRX = CRX (Homo sapiens, UniProt O43186 1-299); conditions: protein: recombinant; tags: N-terminal GST; dsDNA, one strand shown
# Method in brief: as §1
# ETV1 = ETV1 (Homo sapiens, UniProt P50549 1-477); conditions: protein: recombinant; tags: N-terminal GST; dsDNA, one strand shown
# Method in brief: as §1
# ELF4, sequence (Q99607 whole entry): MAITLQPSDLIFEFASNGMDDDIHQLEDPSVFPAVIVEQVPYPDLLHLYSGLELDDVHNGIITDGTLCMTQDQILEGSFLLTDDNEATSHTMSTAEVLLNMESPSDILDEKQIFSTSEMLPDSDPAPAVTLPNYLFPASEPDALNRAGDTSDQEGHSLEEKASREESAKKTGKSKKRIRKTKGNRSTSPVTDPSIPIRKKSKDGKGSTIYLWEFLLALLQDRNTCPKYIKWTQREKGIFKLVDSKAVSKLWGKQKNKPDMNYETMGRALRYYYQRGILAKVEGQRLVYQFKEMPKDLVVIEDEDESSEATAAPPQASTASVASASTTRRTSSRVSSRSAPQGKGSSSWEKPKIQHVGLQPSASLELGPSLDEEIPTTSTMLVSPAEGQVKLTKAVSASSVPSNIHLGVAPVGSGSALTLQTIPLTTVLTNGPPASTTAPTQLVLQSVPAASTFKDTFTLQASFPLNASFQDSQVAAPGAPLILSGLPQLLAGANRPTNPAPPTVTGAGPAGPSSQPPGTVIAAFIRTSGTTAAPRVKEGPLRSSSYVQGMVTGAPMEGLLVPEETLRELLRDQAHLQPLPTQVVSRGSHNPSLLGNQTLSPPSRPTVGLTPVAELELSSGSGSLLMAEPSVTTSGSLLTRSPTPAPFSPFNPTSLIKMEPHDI
# ETV1, sequence (P50549 whole entry): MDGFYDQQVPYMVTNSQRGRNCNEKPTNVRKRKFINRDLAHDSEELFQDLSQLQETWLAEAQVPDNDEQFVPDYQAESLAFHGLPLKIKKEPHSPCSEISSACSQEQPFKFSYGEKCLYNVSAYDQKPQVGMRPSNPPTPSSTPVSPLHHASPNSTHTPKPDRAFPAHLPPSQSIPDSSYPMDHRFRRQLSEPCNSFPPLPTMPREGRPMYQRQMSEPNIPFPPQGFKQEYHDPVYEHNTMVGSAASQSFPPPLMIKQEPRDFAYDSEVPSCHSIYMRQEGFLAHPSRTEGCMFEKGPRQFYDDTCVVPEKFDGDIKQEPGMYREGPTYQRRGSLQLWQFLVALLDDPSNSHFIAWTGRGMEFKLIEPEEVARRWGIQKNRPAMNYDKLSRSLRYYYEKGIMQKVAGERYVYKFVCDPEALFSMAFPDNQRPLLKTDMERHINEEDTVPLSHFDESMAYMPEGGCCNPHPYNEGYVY
# ETV5, sequence (P41161 whole entry): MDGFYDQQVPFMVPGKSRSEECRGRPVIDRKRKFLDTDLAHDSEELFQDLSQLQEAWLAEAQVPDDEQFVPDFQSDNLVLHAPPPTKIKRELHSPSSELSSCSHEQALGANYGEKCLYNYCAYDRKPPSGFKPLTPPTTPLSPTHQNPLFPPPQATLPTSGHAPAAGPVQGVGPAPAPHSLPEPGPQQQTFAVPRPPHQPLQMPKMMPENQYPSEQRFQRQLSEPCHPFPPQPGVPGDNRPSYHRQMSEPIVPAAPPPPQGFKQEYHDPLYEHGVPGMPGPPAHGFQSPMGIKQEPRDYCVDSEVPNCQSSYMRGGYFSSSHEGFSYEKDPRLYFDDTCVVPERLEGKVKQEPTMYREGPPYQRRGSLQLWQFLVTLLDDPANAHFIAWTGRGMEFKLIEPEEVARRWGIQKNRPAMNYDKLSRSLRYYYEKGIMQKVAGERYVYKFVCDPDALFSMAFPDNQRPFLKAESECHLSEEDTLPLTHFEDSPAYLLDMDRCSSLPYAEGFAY
# ELF1, sequence (P32519 whole entry): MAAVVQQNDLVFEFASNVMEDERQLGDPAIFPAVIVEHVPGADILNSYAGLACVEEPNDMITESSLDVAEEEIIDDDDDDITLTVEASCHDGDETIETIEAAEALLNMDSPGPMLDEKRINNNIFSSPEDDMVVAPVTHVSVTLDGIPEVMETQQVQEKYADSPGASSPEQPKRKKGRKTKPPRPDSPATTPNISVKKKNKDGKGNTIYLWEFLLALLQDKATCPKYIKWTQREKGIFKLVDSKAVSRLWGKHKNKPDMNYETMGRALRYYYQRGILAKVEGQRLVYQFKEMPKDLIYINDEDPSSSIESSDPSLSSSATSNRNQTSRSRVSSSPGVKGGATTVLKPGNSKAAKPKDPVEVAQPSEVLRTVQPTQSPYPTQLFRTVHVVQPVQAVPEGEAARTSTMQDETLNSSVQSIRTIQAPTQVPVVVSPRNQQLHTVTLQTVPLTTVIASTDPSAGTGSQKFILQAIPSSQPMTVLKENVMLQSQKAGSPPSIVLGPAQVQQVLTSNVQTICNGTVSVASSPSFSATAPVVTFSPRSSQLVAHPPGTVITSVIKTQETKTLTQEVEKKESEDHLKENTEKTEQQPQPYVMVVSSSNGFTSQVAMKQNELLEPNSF
# SPIB, sequence (Q01892 whole entry): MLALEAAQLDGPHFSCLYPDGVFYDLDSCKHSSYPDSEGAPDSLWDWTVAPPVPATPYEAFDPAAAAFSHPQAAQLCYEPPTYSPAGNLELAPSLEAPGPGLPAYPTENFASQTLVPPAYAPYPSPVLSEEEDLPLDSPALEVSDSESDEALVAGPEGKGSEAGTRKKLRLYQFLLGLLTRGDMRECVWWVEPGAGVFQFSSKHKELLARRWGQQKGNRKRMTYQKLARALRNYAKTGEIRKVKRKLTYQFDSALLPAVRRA
# HSF1, sequence (Q00613 whole entry): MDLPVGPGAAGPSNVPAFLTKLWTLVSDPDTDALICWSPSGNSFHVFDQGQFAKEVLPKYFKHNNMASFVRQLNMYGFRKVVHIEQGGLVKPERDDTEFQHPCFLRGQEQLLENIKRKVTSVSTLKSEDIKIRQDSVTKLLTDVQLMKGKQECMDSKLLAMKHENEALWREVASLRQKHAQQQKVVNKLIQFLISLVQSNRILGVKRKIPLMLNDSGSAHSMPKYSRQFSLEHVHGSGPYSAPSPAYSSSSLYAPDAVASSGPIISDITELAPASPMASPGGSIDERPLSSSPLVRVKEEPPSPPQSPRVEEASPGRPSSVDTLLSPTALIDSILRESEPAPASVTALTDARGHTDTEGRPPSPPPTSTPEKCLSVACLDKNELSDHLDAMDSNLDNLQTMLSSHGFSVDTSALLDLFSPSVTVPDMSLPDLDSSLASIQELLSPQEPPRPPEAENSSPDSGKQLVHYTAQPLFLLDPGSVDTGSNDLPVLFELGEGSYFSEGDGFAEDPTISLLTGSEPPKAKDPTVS
# CRX, sequence (O43186 whole entry): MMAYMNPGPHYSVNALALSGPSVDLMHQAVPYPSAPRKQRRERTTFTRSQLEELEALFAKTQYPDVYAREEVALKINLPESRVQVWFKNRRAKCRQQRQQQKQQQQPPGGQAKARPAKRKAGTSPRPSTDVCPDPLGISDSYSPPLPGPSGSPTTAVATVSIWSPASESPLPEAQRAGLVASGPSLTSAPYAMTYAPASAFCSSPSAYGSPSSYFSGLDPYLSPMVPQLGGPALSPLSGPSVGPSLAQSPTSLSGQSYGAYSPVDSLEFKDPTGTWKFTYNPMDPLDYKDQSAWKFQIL
sequence,measurement,setting,value
TTATTA,binding signal,FLI1,"1.17 fold enrichment (6-mer frequency, TF over GST control)"
same,binding signal,ELK1,"1.05 fold enrichment (6-mer frequency, TF over GST control)"
same,binding signal,GABPA,"1.04 fold enrichment (6-mer frequency, TF over GST control)"
same,binding signal,ERG,"1.1 fold enrichment (6-mer frequency, TF over GST control)"
same,binding signal,ELF1,"1.1 fold enrichment (6-mer frequency, TF over GST control)"
same,binding signal,EHF,"1.14 fold enrichment (6-mer frequency, TF over GST control)"
same,binding signal,SPI1,"1.1 fold enrichment (6-mer frequency, TF over GST control)"
same,binding signal,SPIB,"1.04 fold enrichment (6-mer frequency, TF over GST control)"
same,binding signal,ELK3,"1.2 fold enrichment (6-mer frequency, TF over GST control)"
same,binding signal,FEV,"1.09 fold enrichment (6-mer frequency, TF over GST control)"
same,binding signal,ETV5,"1.14 fold enrichment (6-mer frequency, TF over GST control)"
same,binding signal,HSF1,"1.75 fold enrichment (6-mer frequency, TF over GST control)"
same,binding signal,SPIC,"1.31 fold enrichment (6-mer frequency, TF over GST control)"
same,binding signal,ELF4,"1.18 fold enrichment (6-mer frequency, TF over GST control)"
same,binding signal,ELK4,"1.03 fold enrichment (6-mer frequency, TF over GST control)"
same,binding signal,ETV2,"1.2 fold enrichment (6-mer frequency, TF over GST control)"
same,binding signal,ELF3,"1.09 fold enrichment (6-mer frequency, TF over GST control)"
same,binding signal,CRX,"2.49 fold enrichment (6-mer frequency, TF over GST control)"
same,binding signal,ETV1,"1.11 fold enrichment (6-mer frequency, TF over GST control)"
